Among all 52,000 compounds or so, about 4,300 (8.3%) were called active. Rule as the data show it: active = survival mostly below about 52% (no sharp cut-off); inactive = mostly above about 56%. This excerpt belongs to a sample that is enriched for actives.
System: DeltatarO mutant
Assay: growth inhibition of S. aureus wild type versus tarO mutant, primary screen, teichoic acid synthesis inhibitors, RN4220, OD600 (AID 463173)
Settings: OD600, 18 h, stronger effect = lower value, screened at 18.75 µg/mL (by protocol)

Row | SMILES | survival
1 | CCOc1ccc(C(=O)NCc2ccc3c(c2)CCN3C(=O)c2ccc(Cl)cc2)cc1 | 91% (inactive)
2 | Cc1cccc(CN2C(=O)c3ccccc3Sc3ccc(C(=O)NCCCN4CCOCC4)cc32)c1 | 37% (active)
3 | CCOC(=O)c1c(C)n(-c2ccccc2)c2ccc(OC(=O)c3cccc(Cl)c3)cc12 | 79% (inactive)
4 | CCc1ccccc1NC(=O)C1CCN(c2cnccn2)CC1 | 43% (inactive)
5 | Cc1ccc2c(c1)cc(C(=O)Nc1ccc(F)cc1F)n2C | 106% (inactive)
6 | CCNc1ccc(-c2nc(-c3ccccn3)no2)cc1[N+](=O)[O-] | 60% (inactive)
7 | COc1cccc(C(=O)NC(=S)NCc2ccco2)c1 | 93% (inactive)
8 | c1ccc(NCc2ccncc2)cc1 | 83% (inactive)
9 | Cc1ccc(Cl)cc1N1CCN(C(=O)c2nn(C)c3c2CS(=O)(=O)c2ccccc2-3)CC1 | 58% (active)
10 | CCOC(=O)c1cnc2c(ccc3ccccc32)c1Nc1cccc(C(F)(F)F)c1 | 36% (active)
11 | CC(C)(C)C(=O)Nc1ccc(Cl)c(-c2nc3ccccc3[nH]2)c1 | 44% (inactive)
12 | Cc1cccc(Cn2nnc3c(=O)[nH]c(C4CCCN(C(=O)c5ccc(C(C)(C)C)cc5)C4)nc32)c1 (stereo unspecified) | 18% (active)
13 | COc1ccc(-n2cnc3cc(C(=O)NC4CCCCCC4)ccc32)cc1 | 117% (inactive)
14 | Cc1cc(=O)n(CC(=O)NC(C)c2ccccc2)c2c1c(C)nn2C (stereo unspecified) | 66% (inactive)
15 | CCOc1ccccc1NC(=O)Cn1ccn(-c2ccccc2)c(=O)c1=O | 49% (inactive)
16 | O=C(C1CC1)N1CCN(c2nc3ccc(F)cc3s2)CC1 | 117% (inactive)
17 | COc1ccc(-c2cc(C(F)(F)F)n3nc(C(=O)Nc4cccc(Cl)c4Cl)cc3n2)cc1OC | 123% (inactive)
18 | Cc1ccc2c(=O)cc(C(=O)Nc3nnc(CC(C)C)s3)oc2c1C | 61% (inactive)
19 | O=C(COc1ccc(Br)cc1Cl)Nc1ncn[nH]1 | 91% (inactive)
20 | Cc1ccc(-c2nn3c(C)nnc3c3ccccc23)cc1S(=O)(=O)NC(C)(C)CO | 74% (inactive)
21 | Cc1nc(Nc2ccc(Cl)cc2)cc(-c2ccccc2)n1 | -4% (active)
22 | O=C(CCC1CCCC1)N1CCc2c([nH]c3ccccc23)C1c1ccc(F)cc1 (stereo unspecified) | 99% (inactive)
23 | Cn1c(SCC(=O)N2CCCc3ccccc32)nnc1-c1ccccc1N | 92% (inactive)
24 | CCCSc1ncc(Cl)c(C(=O)Nc2c(C(=O)c3ccc(C)cc3)oc3ccccc23)n1 | 56% (inactive)

Row | SMILES | survival
25 | Cc1cc(C(F)(F)F)n2nc(-c3ccc(Br)cc3)cc2n1 | 66% (inactive)
26 | CCc1cccc(NC(=O)C2CCC(CNS(=O)(=O)c3ccc(Br)s3)CC2)c1 (stereo unspecified) | 79% (inactive)
27 | CCOC(=O)c1c(S(=O)(=O)N2CCCC(C(=O)NCc3cccc(OC)c3)C2)c(C)n(C)c1C (stereo unspecified) | 117% (inactive)
28 | CCOC(=O)c1cc(OC(=O)c2ccc(Cl)cc2)n(-c2ccccc2)n1 | 85% (active)
29 | Cc1ccc2[nH]c(=O)c3cc(C(=O)NCCCN4CCC(C)CC4)sc3c2c1 | 85% (inactive)
30 | CC1CCc2onc(C(=O)N3CCN(c4cccc(C(F)(F)F)c4)CC3)c2C1 (stereo unspecified) | 37% (active)
31 | O=S(=O)(Nc1ccc(-c2nc3ccccc3o2)cc1)c1ccccc1 | 24% (active)
32 | Cc1noc(C)c1S(=O)(=O)N(CC(=O)Nc1ccc(C(F)(F)F)cc1)c1ccc(C(C)C)cc1 | 55% (inactive)
33 | COc1ccccc1CNS(=O)(=O)c1cc(Br)cc2c1N(C(C)=O)C(C)C2 (stereo unspecified) | 53% (inactive)
34 | CC1CCCCN1C(=O)CSc1nc(C2CC2)nc2ccccc12 (stereo unspecified) | 82% (inactive)
35 | CCn1c(=O)n(-c2ccc(F)cc2)c(=O)c2sc3ccccc3c21 | 88% (inactive)
36 | Cc1ccc(OCCCCn2c(-c3ccc(Cl)cc3)nc3ccccc3c2=O)cc1 | 68% (inactive)
37 | O=C(CN1C(=O)CCSc2ccccc21)Nc1ccc(C(F)(F)F)cc1 | 111% (inactive)
38 | COc1cc(NC(=O)CCn2c(=O)oc3ccccc32)cc(OC)c1OC | 62% (inactive)
39 | O=C(Nc1ccc(-c2cc(C(F)(F)F)nn2-c2ccccc2)cc1)c1cccc(F)c1 | 26% (active)
40 | COC(=O)c1ccccc1NC(=O)Cn1c(CCC(=O)O)ccc1-c1ccc(C)cc1 | 45% (active)
41 | COc1ccc(-c2nc3sc(CCNS(=O)(=O)c4c(C)cc(C)cc4C)c(C)n3n2)cc1 | -1% (active)
42 | O=C(O)Cn1nc(N2CCN(c3ccc(F)cc3)CC2)ccc1=O | 84% (inactive)
43 | O=C(CN(c1ccc(Cl)c(C(F)(F)F)c1)S(=O)(=O)c1ccccc1)N1CCc2ccccc2C1 | 42% (inactive)
44 | CCCCNC(=O)c1ccc2c(c1)NC(=O)C(CS(=O)(=O)Cc1ccc(C)cc1)N2 (stereo unspecified) | 87% (inactive)
45 | CCOc1ccc(-c2nnc(SCC(=O)NC3CCCCC3)nc2-c2ccc(OCC)c(OC)c2)cc1OC | 78% (inactive)
46 | CCOC(=O)c1ccccc1NC(=O)CN1CCCN(Cc2cccc(Cl)c2)S1(=O)=O | 101% (inactive)
47 | Cc1sc(NC(=O)COc2ccc(C(C)(C)C)cc2)c(C(=O)OC(C)C)c1C | 10% (active)
48 | CON(C)c1nc(OCCNC(=O)OCc2ccc(Cl)cc2Cl)nc(N(C)C)n1 | 76% (inactive)

Row | SMILES | survival
49 | COc1ccc(C)cc1NC(=O)CN1C(=O)COc2ccc(S(=O)(=O)N3CCC(C)CC3)cc21 | 69% (inactive)
50 | Cc1ccc(NC(=O)C(=O)NCC2(c3ccccc3)CCCC2)cc1Cl | 97% (inactive)
51 | CCOc1ccc(C(=O)c2cn(CC(=O)Nc3ccc(OC)cc3)c3cc4c(cc3c2=O)OCCO4)cc1 | 82% (inactive)
52 | CCCOc1ccc(NC(=O)CC2C(=O)N(c3ccc(C)cc3)C(=O)N2Cc2cccc(OC)c2)cc1 (stereo unspecified) | 46% (active)
53 | COc1ccc(C2C(=O)N(C3CCCCCC3)CC(=O)N2Cc2ccc(C)cc2)cc1 (stereo unspecified) | 60% (inactive)
54 | Cc1ccc(N2CC(C(=O)NCCS(=O)(=O)N3CCN(c4ccc(F)cc4)CC3)CC2=O)cc1 (stereo unspecified) | 89% (inactive)
55 | COc1ccccc1CNc1ccc(-c2nc(C)no2)cc1[N+](=O)[O-] | 68% (inactive)
56 | Cc1ccc(NC(=O)C2=CC(c3cccs3)=NS(=O)(=O)N2C)cc1 | 83% (inactive)
57 | CC(C)(C)C(=O)NCCc1nc2ccccc2n1CCCCOc1ccc(Cl)cc1 | 18% (active)
58 | Cc1nnc(N2CCN(C(=O)NC(C)C)CC2)c2nn(-c3ccccc3)c(C)c12 | 72% (inactive)
59 | Cc1cc(C)c(S(=O)(=O)n2cnc(C)c2)c(C)c1 | 95% (inactive)
60 | CCN(CC)CCOC(=O)c1ccc(NC(=O)CCn2c(=O)oc3ccccc32)cc1 | 45% (active)
61 | Cc1ccc(CN(Cc2ccco2)C(=O)COc2cc(C)c(Cl)c(C)c2)cc1 | 58% (inactive)
62 | Cc1nn(-c2ccccc2)c(Cl)c1C(N)=O | 73% (inactive)
63 | Cc1cccc(OCC(=O)Nc2ccc(-c3nc4ccccc4o3)cc2)c1C | 52% (active)
64 | O=C(NCc1ccc(F)cc1)c1cc2n(n1)CCCN(Cc1ccc(F)cc1)C2=O | 64% (inactive)
65 | CCc1cccc(CC)c1N(COC)C(=O)Cn1c(C)nc2ccccc21 | 59% (inactive)
66 | CCOc1cccc2sc(N3CCN(C(=O)C(C)(C)C)CC3)nc12 | 77% (inactive)
67 | Cc1oc(-c2ccc(Cl)cc2)nc1CN1CCCC(C(=O)NCc2ccccc2)C1 (stereo unspecified) | 93% (inactive)
68 | O=C(O)CC1CCCC(c2ccccc2)C1=O (stereo unspecified) | 91% (inactive)
69 | Cc1ccc(-c2csc(=Nc3ccccc3)n2CCCO)cc1 | 5% (active)
70 | Cc1ccc(NC(=O)c2cnc3sc(N4CCOCC4)nn3c2=O)cc1N(C)C | 80% (inactive)
71 | CCOC(=O)c1[nH]c2ccccc2c1NC(=O)c1cc(OC)cc(OC)c1 | 48% (active)
72 | Oc1ccc(-c2cccc(-c3ccc(O)cc3)c2)cc1 | 27% (active)

Row | SMILES | survival
73 | CCN1C(=O)C2(c3ccccc31)c1c(oc3ccc(F)cc3c1=O)C(=O)N2CCCOC (stereo unspecified) | 64% (inactive)
74 | COc1ccc(CC(=O)N2N=C(c3ccncc3)CC2(O)C(F)(F)F)cc1 (stereo unspecified) | 104% (inactive)
75 | Cc1ccc2scc(N3CCc4ccccc4C3)c(=O)c2c1 | 73% (inactive)
76 | COc1ccc2c(c1)c1c(c(=O)n(Cc3ccccc3)c(=O)n1Cc1cccc(Cl)c1)n2C | 82% (inactive)
77 | CCOC(=O)C1CCN(S(=O)(=O)c2cc3c4c(c2)C(C)C(=O)N4CCC3)CC1 (stereo unspecified) | 98% (inactive)
78 | CC(Nc1ccc(-c2nc(-c3cccnc3)no2)cc1[N+](=O)[O-])c1ccccc1 (stereo unspecified) | 79% (inactive)
79 | CN(C1CCCCC1)C(c1ccc(F)cc1)c1nnnn1C1CCCCC1 (stereo unspecified) | 83% (inactive)
80 | CCc1nnc(SC(CC)C(=O)Nc2cc(C)ccc2C)c2cc3occc3n12 (stereo unspecified) | 79% (inactive)
81 | Cc1cc(C(C)(C)C)oc1C(=O)N(CC(=O)NC1CCCC1)c1ccc(F)cc1 | 77% (inactive)
82 | COc1ccccc1CNC(=O)CCn1c(=O)c2ccccc2n(CC(=O)Nc2ccc(C)cc2C)c1=O | 86% (inactive)
83 | CC(=O)N1CCCC1c1nc2ccccc2n1Cc1cc(C)ccc1C (stereo unspecified) | 106% (inactive)
84 | NC(CC(=O)OC1CCCCC1)C(=O)OC1CCCCC1 (stereo unspecified) | 89% (inactive)
85 | O=C(CSc1nc2nccnc2c(=O)n1CCc1c[nH]c2ccccc12)Nc1ccc(F)cc1 | 29% (active)
86 | O=C(c1ccc(CSc2nc3ccncc3n2Cc2ccccc2)cc1)N1CCCCCC1 | 70% (inactive)
87 | O=C(NC1CC(=O)N(c2ccccc2)C1)c1ccc(Br)o1 (stereo unspecified) | 87% (inactive)
88 | O=S(=O)(Nc1ccc(-c2ccc(N3CCCC3)nn2)cc1)c1ccc(Cl)cc1 | 102% (inactive)
89 | Cc1c(NC(=O)c2cc(-c3cccc(O)c3)on2)c(=O)n(-c2ccccc2)n1C | 56% (inactive)
90 | CCN(C1CCCCC1)S(=O)(=O)c1ccc(S(=O)(=O)NC2CC2)cc1 | 90% (inactive)
91 | COc1cc(C(=O)NCC(c2cccnc2)N2CCc3ccccc32)cc(OC)c1OC (stereo unspecified) | 44% (active)
92 | COc1cccc(OCC(=O)NC2CC(=O)N(c3cccc(OC)c3)C2)c1 (stereo unspecified) | 106% (inactive)
93 | Cc1ccc2c(c1)CC(C)N2S(=O)(=O)c1nnc(NC(=O)CC(C)C)s1 (stereo unspecified) | 59% (inactive)
94 | O=C(COc1ccccc1-c1nc(-c2ccccc2)no1)Nc1ccc([N+](=O)[O-])cc1 | 44% (active)
95 | Cc1ccc(Cl)cc1N1CCN(C(=O)CCCCCn2c(=O)[nH]c3ccccc3c2=O)CC1 | 78% (inactive)
96 | CCc1ccc(NC(=O)Cn2c(=O)n(Cc3ccc(C)cc3)c(=O)c3cccnc32)cc1 | 88% (inactive)
